# Results from PubChem BioAssay AID1159580 (chemical genetic matrix, 2015).
# The campaign covered roughly 5,500 compounds. About 2,000 (36%) were called active. Another 18% or so got no clear call; they are omitted. Some of the results follow. Values without a mark were called inactive. Cut-off read from the data, not from the text of the source: active = normalized growth mostly below about 0.91 (no sharp cut-off); inconclusive = no clear call, values can overlap the other calls; inactive = mostly above about 0.92.
# Assay: chemical genetic growth profiling, strain panel (AID 1159580);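 note: tested at 20 µM; growth read once vehicle control cultures reached saturation at 30 °C; 1 = growth at the plate median or of vehicle wells; lower values mean less growth of the strain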
# Settings: S. cerevisiae deletion strains, growth OD
smiles,measurement,setting,value
Cc1c(O)c(O)cc2c1CC=C1[C@@]2(C)CC[C@@]2(C)C3C[C@](C)(C(=O)O)CC[C@]3(C)CC[C@]12C (some centres not stated),normalized growth,"locus YJR043C, strain POL32, stronger effect = lower value",0.914
same,normalized growth,"locus YJR066W, strain TOR1, stronger effect = lower value",0.901
same,normalized growth,"locus YKL009W, strain mrt4, stronger effect = lower value",0.986
same,normalized growth,"locus YKL068W, stronger effect = lower value",0.941 (active)
same,normalized growth,"locus YKL085W, strain MDH1 (second series), stronger effect = lower value",0.919 (active)
same,normalized growth,"locus YKL085W, strain MDH1, stronger effect = lower value",0.919 (active)
same,normalized growth,"locus YKL160W, strain elf1, stronger effect = lower value",0.386 (active)
same,normalized growth,"locus YKR001C, strain vps1, stronger effect = lower value",0.728 (active)
same,normalized growth,"locus YKR026C, strain gcn3, stronger effect = lower value",0.804 (active)
same,normalized growth,"locus YKR091W, strain srl3, stronger effect = lower value",0.8 (active)
same,normalized growth,"locus YLL001W, strain dnm1, stronger effect = lower value",0.617 (active)
same,normalized growth,"locus YLL026W, stronger effect = lower value",0.496 (active)
same,normalized growth,"locus YLL041C, strain sdh2, stronger effect = lower value",0.645 (active)
same,normalized growth,"locus YLR027C, strain aat2, stronger effect = lower value",0.433 (active)
same,normalized growth,"locus YLR039C, strain RIC1, stronger effect = lower value",0.616 (active)
same,normalized growth,"locus YLR058C, strain SHM2, stronger effect = lower value",0.894
same,normalized growth,"locus YLR102C, strain apc9, stronger effect = lower value",0.984
same,normalized growth,"locus YLR113W, strain HOG1, stronger effect = lower value",0.651 (active)
same,normalized growth,"locus YLR221C, strain rsa3, stronger effect = lower value",0.4 (active)
same,normalized growth,"locus YLR258W, strain gsy2, stronger effect = lower value",0.398 (active)
same,normalized growth,"locus YLR262C, strain YPT6 (second series), stronger effect = lower value",0.186 (active)
same,normalized growth,"locus YLR262C, strain YPT6, stronger effect = lower value",0.609
same,normalized growth,"locus YLR268W, strain sec22, stronger effect = lower value",0.891
same,normalized growth,"locus YLR320W, strain mms22, stronger effect = lower value",0.221 (active)
same,normalized growth,"locus YLR330W, strain CHS5, stronger effect = lower value",0.877 (active)
same,normalized growth,"locus YLR342W, strain FKS1 (second series), stronger effect = lower value",0.868
same,normalized growth,"locus YLR342W, strain FKS1, stronger effect = lower value",0.561 (active)
same,normalized growth,"locus YLR357W, strain rsc2, stronger effect = lower value",0.657 (active)
same,normalized growth,"locus YLR370C, strain arc18, stronger effect = lower value",0.63 (active)
same,normalized growth,"locus YLR371W, strain rom2, stronger effect = lower value",0.912
same,normalized growth,"locus YLR384C, strain iki3, stronger effect = lower value",0.885 (active)
same,normalized growth,"locus YLR418C, strain cdc73, stronger effect = lower value",0.645 (active)
same,normalized growth,"locus YML016C, strain PPZ1, stronger effect = lower value",0.927
same,normalized growth,"locus YML032C, strain rad52, stronger effect = lower value",0.96
same,normalized growth,"locus YML120C, strain ndi1, stronger effect = lower value",0.568 (active)
same,normalized growth,"locus YML124C, strain tub3, stronger effect = lower value",0.971
same,normalized growth,"locus YMR058W, strain fet3, stronger effect = lower value",0.0953 (active)
same,normalized growth,"locus YMR078C, strain ctf18, stronger effect = lower value",0.984
same,normalized growth,"locus YMR125W, strain sto1, stronger effect = lower value",0.483 (active)
same,normalized growth,"locus YMR129W, stronger effect = lower value",0.764 (active)
same,normalized growth,"locus YMR205C, strain PFK2, stronger effect = lower value",0.364 (active)
same,normalized growth,"locus YMR223W, strain ubp8, stronger effect = lower value",0.906
same,normalized growth,"locus YMR231W, strain pep5, stronger effect = lower value",0.361 (active)
same,normalized growth,"locus YMR307W, strain GAS1, stronger effect = lower value",0.782
same,normalized growth,"locus YNL067W, strain RPL9B, stronger effect = lower value",0.918
same,normalized growth,"locus YNL071W, strain lat1, stronger effect = lower value",0.0934 (active)
same,normalized growth,"locus YNL183C, strain NPR1, stronger effect = lower value",0.837
same,normalized growth,"locus YNL209W, strain ssb2, stronger effect = lower value",0.376 (active)
same,normalized growth,"locus YNL233W, strain BNI4, stronger effect = lower value",0.873
same,normalized growth,"locus YNL248C, strain rpa49, stronger effect = lower value",0.741 (active)
same,normalized growth,"locus YNL250W, strain rad50, stronger effect = lower value",0.972
same,normalized growth,"locus YNL271C, strain bni1, stronger effect = lower value",0.991
same,normalized growth,"locus YNL298W, strain CLA4, stronger effect = lower value",1.01
same,normalized growth,"locus YNL307C, strain MCK1, stronger effect = lower value",0.822 (active)
same,normalized growth,"locus YNL322C, strain KRE1 (second series), stronger effect = lower value",0.935
same,normalized growth,"locus YNL322C, strain KRE1, stronger effect = lower value",0.937
same,normalized growth,"locus YNR049C, strain mso1, stronger effect = lower value",0.72 (active)
same,normalized growth,"locus YNR052C, strain pop2, stronger effect = lower value",0.977
same,normalized growth,"locus YOL012C, strain htz1",0.648
same,normalized growth,"locus YOL147C, strain pex11, stronger effect = lower value",0.976
same,normalized growth,"locus YOR001W, strain rrp6, stronger effect = lower value",0.683 (active)
same,normalized growth,"locus YOR061W, strain CKA2, stronger effect = lower value",0.934
same,normalized growth,"locus YOR069W, strain VPS5, stronger effect = lower value",0.945
same,normalized growth,"locus YOR070C, strain gyp1, stronger effect = lower value",0.393 (active)
same,normalized growth,"locus YOR080W, strain dia2, stronger effect = lower value",0.697 (active)
same,normalized growth,"locus YOR083W, strain WHI5, stronger effect = lower value",0.656 (active)
same,normalized growth,"locus YOR106W, strain vam3, stronger effect = lower value",0.331 (active)
same,normalized growth,"locus YOR136W, strain idh2, stronger effect = lower value",1
same,normalized growth,"locus YOR144C, strain elg1, stronger effect = lower value",0.977
same,normalized growth,"locus YOR184W, strain ser1, stronger effect = lower value",0.812 (active)
same,normalized growth,"locus YOR231W, strain MKK1, stronger effect = lower value",0.917
same,normalized growth,"locus YOR265W, strain rbl2, stronger effect = lower value",0.479 (active)
same,normalized growth,"locus YOR270C, strain vph1, stronger effect = lower value",0.273 (active)
same,normalized growth,"locus YOR290C, strain snf2, stronger effect = lower value",0.434 (active)
same,normalized growth,"locus YOR316C, strain cot1, stronger effect = lower value",0.981
same,normalized growth,"locus YPL051W, strain arl3, stronger effect = lower value",0.248 (active)
same,normalized growth,"locus YPL055C, strain LGE1, stronger effect = lower value",0.755 (active)
same,normalized growth,"locus YPL078C, strain atp4, stronger effect = lower value",0.62 (active)
same,normalized growth,"locus YPL106C, strain sse1, stronger effect = lower value",0.507 (active)
same,normalized growth,"locus YPL240C, strain hsp82, stronger effect = lower value",0.417 (active)
same,normalized growth,"locus YPL241C, strain CIN2, stronger effect = lower value",0.96
same,normalized growth,"locus YPL256C, strain CLN2, stronger effect = lower value",0.856
same,normalized growth,"locus YPR119W, strain clb2, stronger effect = lower value",0.979
same,normalized growth,"locus YPR141C, strain kar3, stronger effect = lower value",0.956
same,normalized growth,"locus YPR163C, strain tif3, stronger effect = lower value",0.924
same,normalized growth,"locus YPR167C, strain met16, stronger effect = lower value",0.948
same,normalized growth,"strain wtn01, stronger effect = lower value",0.93
